Laboratory results: the supplement of paper PMC10981050
Several values for one entry are separate records, joined by “and”; a condition that tells them apart may be missing. Identical values can stand only once. Counter-ions that a name gives are not always drawn.

What was measured:
Test in all cases: cell viability relative to vehicle control; higher = less cytotoxic
Conditions in all cases: 10 µM
K562 = test system: K562
How it was run: (§1)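 Each screen used CRISPR-edited mutant and wild-type clones from four leukaemia lines. Compounds were acoustically dispensed at a single 10 µM dose, and CellTiter-Glo luminescence was read after 48 h with the supernatant first removed. Viability was analysed in Genedata Screener and given as percent of the on-plate vehicle control.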

MARIMO = test system: MARIMO
How it was run: as §1

MOLM14 = test system: MOLM14
How it was run: as §1

OCI-AML2 = test system: OCI-AML2
How it was run: as §1

Row | SMILES | cell viability (K562; SRSF2 genotype: SRSF2 P95H/wt) | cell viability (K562; SRSF2 genotype: SRSF2 wt/wt) [%] | cell viability (MARIMO; SRSF2 genotype: SRSF2 P95H/wt) [%] | cell viability (MARIMO; SRSF2 genotype: SRSF2 wt/wt) [%] | cell viability (MOLM14; SRSF2 genotype: SRSF2 P95H/wt) [%] | cell viability (MOLM14; SRSF2 genotype: SRSF2 wt/wt) [%] | cell viability (OCI-AML2; SRSF2 genotype: P95H/wt) [%] | cell viability (OCI-AML2; SRSF2 genotype: wt/wt) [%]
1 | Cc1nn(C)c2nc(NNC(=O)Nc3cc(Cl)nc(Cl)c3)cc(C(C)C)c12 | 70.7% and 79.6% | 70 | 82.1 | 61.8 | 83 | 83.8 | 50.5 | 55.4
2 | CCOC(=O)CCC(=O)O[C@H]1[C@H](O[C@@H]2[C@@H](C)[C@H](O[C@H]3C[C@@](C)(OC)[C@@H](O)[C@H](C)O3)[C@@H](C)C(=O)O[C@H](CC)[C@@](C)(O)[C@H](O)[C@@H](C)C(=O)[C@H](C)C[C@@]2(C)O)O[C@H](C)C[C@@H]1N(C)C [Erythromycin Ethylsuccinate] | 95.1% and 103% | 108 | 102 | 101 | 106 | 102 | 117 | 98.3
3 | COCCOC(=O)C1=C(C)NC(C)=C(C(=O)OC(C)C)C1c1cccc([N+](=O)[O-])c1 (stereo not given) [Nimodipine (Nimotop)] | 88.8% and 92.4% | 99.3 | 85.2 | 92.7 | 87.6 | 99.4 | 83.7 | 88.4
4 | CC1(C)O[C@@H]2C[C@H]3[C@@H]4C[C@H](F)C5=CC(=O)C=C[C@]5(C)[C@@]4(F)[C@@H](O)C[C@]3(C)[C@]2(C(=O)CO)O1 [Fluocinolone acetonide (Flucort-N)] | 95% and 96% | 92.6 | 98.3 | 104 | 95.6 | 91.6 | 100 | 109
5 | COC(=O)c1ccc(O)c(OC)c1 [Methyl Vanillate] | 101% and 96.9% | 102 | 90.7 | 104 | 103 | 103 | 95.2 | 107
6 | CC(C)C(=O)OCC(=O)[C@@]12O[C@H](C3CCCCC3)O[C@@H]1C[C@H]1[C@@H]3CCC4=CC(=O)C=C[C@]4(C)[C@H]3[C@@H](O)C[C@@]12C [Ciclesonide] | 57% and 55.7% | 62.1 | 63.6 | 68.9 | 41.4 | 41.6 | 25.5 | 59.6
7 | C=C1CCC[C@]2(C)Cc3occ(C)c3C[C@@H]12 [Atractylon] | 104% and 98.2% | 97.5 | 98.4 | 99 | 103 | 99.3 | 95 | 98
8 | O=C1C(c2[nH]c3ccc(S(=O)(=O)O)cc3c2O)=Nc2ccc(S(=O)(=O)O)cc21 [Indigo carmine] | 98.1% and 93.6% | 94.2 | 94.5 | 106 | 83.1 | 99.5 | 79.9 | 84
9 | COCCOC(=O)C1=C(C)NC(C)=C(C(=O)OC/C=C/c2ccccc2)C1c1cccc([N+](=O)[O-])c1 (stereo not given) [Cilnidipine] | 87.1% and 86.8% | 81.2 | 88.1 | 98.1 | 78.8 | 81.6 | 78.9 | 74.5
10 | CCOc1ccc(NC(C)=O)cc1 [Phenacetin] | 98.6% and 97.2% | 91.5 | 89.6 | 92.5 | 98.4 | 95.8 | 88.3 | 93.4
11 | CC(=O)Oc1ccccc1C(=O)Nc1ncc([N+](=O)[O-])s1 [Nitazoxanide (Alinia, Annita)] | 78.4% and 85.8% | 78.4 | 94.8 | 90.9 | 92.5 | 89.7 | 87.5 | 85.5
12 | Nc1ccc(C(=O)O)c(O)c1 [Sodium 4-Aminosalicylate] | 89.6% and 88.1% | 81.3 | 85.7 | 92.5 | 88.7 | 88.1 | 86.3 | 97.5
13 | C[N+](C)(C)CC(O)CC(=O)[O-] (racemic) [DL-Carnitine hydrochloride] | 101% and 105% | 98.8 | 98.4 | 106 | 98.1 | 103 | 102 | 101
14 | C=C[C@]1(C)C[C@@H](OC(=O)CSCCN(CC)CC)[C@]2(C)[C@H](C)CC[C@]3(CCC(=O)[C@H]32)[C@@H](C)[C@@H]1O [Tiamulin fumarate] | 85.7% and 84.7% | 89.8 | 93.4 | 91.3 | 94.2 | 93.7 | 88.6 | 96.6
15 | CC(=O)O/N=C1/C(c2c(O)[nH]c3cc(Br)ccc23)=Nc2ccccc21 [BIO-acetoxime] | 32.5% and 23.4% | 25.4 | 82.2 | 88.4 | 33.1 | 24.4 | 73.2 | 76.2
16 | CO[C@@H]1[C@@H](O[C@@H]2O[C@H](C)[C@@H](O[C@H]3C[C@@](C)(O)[C@@H](O)[C@H](C)O3)[C@H](N(C)C)[C@H]2O)[C@@H](CC=O)C[C@@H](C)[C@@H](O[C@H]2CC[C@H](N(C)C)[C@@H](C)O2)/C=C/C=C/C[C@@H](C)OC(=O)C[C@H]1OC(C)=O [Acetylspiramycin (ASPM)] | 87.2% and 93.6% | 89.4 | 91.4 | 90.3 | 84.4 | 90.9 | 83.1 | 76.8
17 | COc1ccc([C@]2(C#N)CC[C@@H](C(=O)O)CC2)cc1OC1CCCC1 | 96.5% and 91.9% | 99.1 | 93.8 | 110 | 94.8 | 100 | 95.6 | 102
18 | C[N+]1(C)[C@@H]2CC[C@H]1C[C@@H](OC(=O)C(O)c1ccccc1)C2 (stereo not given in full) [Homatropine Methylbromide] | 103% and 100% | 101 | 106 | 114 | 102 | 104 | 92.9 | 105
19 | O=C(O)C1=C(CSc2nnnn2CS(=O)(=O)O)CS[C@@H]2[C@H](NC(=O)[C@H](O)c3ccccc3)C(=O)N12 [Cefonicid sodium] | 103% | 102 | 97.2 | 108 | 96.3 | 105 | 103 | 113
20 | NC(=O)c1ccc(OCCCN2CC3CCCC3C2)cc1 (stereo not given) | 102% and 107% | 104 | 106 | 98 | 100 | 101 | 114 | 98
